Measurements as given in PubChem BioAssay.

Experiment: COS7 lysate on small-molecule microarray, probe aHis, 635 nm (AID 1123);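 also: z-score combines 667nm fluorescence intensity with signal-to-noise per printed compound spot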
Details: COS7 cell lysate, fluorescence, higher = more signal

SMILES	composite z-score
COC(=O)[C@@]1(Cc2ccc(OC)cc2)[C@H]2c3cc(C(=O)N(C)C)n(Cc4ccc(OC)c(OC)c4)c3C[C@H]2CN1C(=O)c1ccccc1	3.17
CN1C(=O)C2C=CC(C(O)C=Cc3ccc([N+](=O)[O-])cc3)N(N3CCCCC3)C2C1=O (centres undefined)	2.1
C=CCOC(=O)[C@H]1[C@@H]2C(=O)O[C@@H](c3ccccc3)[C@@H](c3ccccc3)N2[C@@H](c2ccc(OCCOC(=O)[C@H]3C[C@H]4C(=O)N[C@@H](CCCC[N+](C)(C)C)C(=O)N4[C@H]3c3ccc(O)cc3)cc2)[C@]12C(=O)Nc1ccccc12	0.776
[N-]=[N+]=Nc1ccccc1[C@@H]1OC(c2ccc(OCCCO)cc2)=N[C@]1(CCS(=O)(=O)c1ccccc1)C(=O)N1CCCCC1	1.93

Experiment: probe aLAP1 signal on lysate-treated microarray – cell lysate, small-molecule microarray, COS7 lysate, primary screen (AID 1124);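 also: lysate comes from COS7 cells expressing LAP1 and is applied at 0.3 µg/mL; score merges spot fluorescence near 667 nm with signal-to-noise over triplicate slides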
Details: probe aLAP1, fluorescence, higher = more signal

SMILES	composite z-score
[N-]=[N+]=NCc1ccccc1[C@H]1OC(c2ccc(OCCCO)cc2)=N[C@@]1(Cc1ccccc1)C(=O)NCC(O)CO (some centres undefined)	0.941
NC(=O)NCC#Cc1ccc2c(c1)[C@]1(C(=O)N2)[C@H](c2ccccc2OCCO)N2[C@H](c3ccccc3)[C@H](c3ccccc3)OC(=O)[C@H]2[C@@H]1C(=O)N1CCCCCCC1	1.86
CC(C)(C)OC(=O)CC[C@@]1(C(N)=O)N=C(c2ccc(OCCCO)cc2)O[C@@H]1c1ccccc1N=[N+]=[N-]	-0.293
C=CCC(OC(C)=O)[C@@H]1[C@@H](N(Cc2ccc(-c3cccc(C(F)(F)F)c3)o2)C(=O)Cc2ccc(OC)cc2)c2cc(OCCCO)ccc2N1C(=O)Cc1ccc(OC)cc1 (some centres undefined)	-0.39
CCOC(=O)C1=CC[C@@H](c2cccc(Cl)c2)N(S(=O)(=O)c2ccc(C)cc2)[C@H]1c1ccc(C#N)cc1	0.668
Cc1ccc(F)cc1S(=O)(=O)N[C@@H]1CCN(Cc2ccc(C(F)(F)F)cc2)C1	0.242
C/C=C/[C@H](CCn1cc([C@H](O)c2ccccc2)nn1)[Si](C)(C)c1ccc(OC)cc1	0.612
COCC1C2CC[C@H]3C(OCc4ccc(F)cc4C(F)(F)F)OC[C@]4(C)[C@H]3C2=C(CN4C(=O)OC(C)(C)C)[C@H](C)C1COC (some centres undefined)	0.63
C=C(/C(=C/C[C@@H](OC(=O)c1ccncc1)c1ccc(CO)o1)c1cc(C(=O)OC)ccc1OC)C(C)C	0.812
O=C1O[C@@H](c2ccccc2)[C@@H](c2ccccc2)N2[C@@H](c3ccc(O)cc3)[C@]3(C(=O)Nc4ccccc43)[C@@H](C(=O)N3CCCCCCC3)[C@H]12	1.14
COC(=O)[C@@]1(Cc2ccc(F)cc2)[C@H]2c3cc(C(=O)N4CCCC4)n(CCc4ccc(OC)c(Br)c4)c3C[C@H]2CN1C(=O)c1ccccc1	0.987
Cc1c(NC(=O)/C(C#N)=C/C=C/c2ccccc2)c(=O)n(-c2ccccc2)n1C	-0.195
C=C(C(=O)CC[C@@H](OC(=O)c1cccnc1)c1ccc(OCCO)cc1)C(C)C	0.354
O=c1cccc(-c2cccc3ccccc23)o1	0.871
Cc1ccc(S(=O)(=O)N2CC(C(=O)O)=CCC2c2ccccc2)cc1 (centres undefined)	0.671
O=S(=O)(NCCCO)c1ccc(Br)cc1	0.337
C=CCOC(=O)[C@@H]1[C@H]2C(=O)O[C@H](c3ccccc3)[C@H](c3ccccc3)N2[C@H](c2ccc(OCCOC(=O)[C@H]3C[C@H]4C(=O)N[C@@H](Cc5ccccc5)C(=O)N4[C@H]3c3ccc(O)cc3)cc2)[C@@]12C(=O)Nc1ccc(I)cc12	1.17
C=CCNC(=O)[C@H]1[C@@H]2C(=O)O[C@@H](c3ccccc3)[C@@H](c3ccccc3)N2[C@@H](c2ccc(O)cc2)[C@]12C(=O)Nc1ccc(C#Cc3ccc(OC)cc3)cc12	0.616

SMILES	composite z-score
C[N+](C)(C)CCCC[C@@H]1NC(=O)[C@H]2C[C@@H](C(=O)O)[C@@H](c3cccc(OCCO)c3)N2C1=O	1.07
Cn1c2c(c3ccccc31)C(=O)C1NC2C=CC1(C)C(=O)OCc1ccccc1 (centres undefined)	1.46
CCCCC(=C=CC[C@H](O)c1ccccc1OCCO)C[C@H](O)c1cc(Cl)cc(Cl)c1O	0.569
COc1c(C)cc(-c2cc3c(c(-c4ccccc4)n2)[Si](C(C)C)(C(C)C)O[C@H]3c2ccccc2)cc1C	-0.325
C=CCN1Cc2ccccc2C[C@]2(N=C(c3ccc(OCCCO)cc3)O[C@@H]2c2ccccc2)C1=O	0.75
O=C(N1CCCCC1)[C@]1(CCS(=O)(=O)c2ccccc2)N=C(c2ccc(OCCCO)cc2)O[C@@H]1c1ccccc1	0.165
COc1ccc([Si](C)(C)[C@@H]2[C@@H](CCO)O[C@]3(C(=O)N(Cc4ccccc4)c4ccc(N(C=O)c5ccccc5)cc43)[C@H]2C)cc1	0.719
Cc1ccc(S[C@]2(C(=O)NCCCN(C)C)CC(=O)N(C(C)C)[C@@H]2c2ccc(CO)cc2I)cc1	0.693
C=C(COC)C(=O)CC[C@H](OC(=O)c1cccnc1)c1ccccc1OCCO	0.591
CC(c1ccccc1)C(O)C1C=CC2C(=O)N(Cc3ccccc3)C(=O)C2N1n1cnnc1 (centres undefined)	-0.0771
CN1C(=O)C2C=CC(C(O)C(C)(C)C)N(Nc3ccccc3)C2C1=O (centres undefined)	-0.519
CS(=O)(=O)CCOC(=O)C1=CC(c2ccc(CO)cc2)=CC(c2cccs2)N(Cc2cccc(OC(F)(F)F)c2)C=C1C(=O)OCCS(C)(=O)=O (centres undefined)	0.442
Cc1ccc([C@H]2C(C(=O)O)=C[C@@H](C(C)C)N2S(=O)(=O)c2ccc(C)cc2)cc1	-0.134
COC(=O)[C@@]1(Cc2ccc(OC)cc2)[C@H]2c3cc(C(=O)N(C)C)n(Cc4ccc(OC)c(OC)c4)c3C[C@H]2CN1C(=O)c1ccccc1	0.457
CN1C(=O)C2C=CC(C(O)C=Cc3ccc([N+](=O)[O-])cc3)N(N3CCCCC3)C2C1=O (centres undefined)	1.52
C=CCOC(=O)[C@H]1[C@@H]2C(=O)O[C@@H](c3ccccc3)[C@@H](c3ccccc3)N2[C@@H](c2ccc(OCCOC(=O)[C@H]3C[C@H]4C(=O)N[C@@H](CCCC[N+](C)(C)C)C(=O)N4[C@H]3c3ccc(O)cc3)cc2)[C@]12C(=O)Nc1ccccc12	0.411
[N-]=[N+]=Nc1ccccc1[C@@H]1OC(c2ccc(OCCCO)cc2)=N[C@]1(CCS(=O)(=O)c1ccccc1)C(=O)N1CCCCC1	0.686
